# From PubChem BioAssay
# Target: Concanavalin-A (Canavalia ensiformis) (UniProt P02866)
# Assay: compounds binding concanavalin A lectin – biochemical, small-molecule microarray, Alexa647 label, 635 nm, artefact control for SMM control protein annotation, primary screen (AID 1127);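 note: z combines 667 nm emission intensity with signal-to-noise across three replicate slides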
# Settings: ConA-A647 binding fluorescence, higher = more signal
# Sequence of Concanavalin-A (Canavalia ensiformis) (P02866 whole entry, looked up): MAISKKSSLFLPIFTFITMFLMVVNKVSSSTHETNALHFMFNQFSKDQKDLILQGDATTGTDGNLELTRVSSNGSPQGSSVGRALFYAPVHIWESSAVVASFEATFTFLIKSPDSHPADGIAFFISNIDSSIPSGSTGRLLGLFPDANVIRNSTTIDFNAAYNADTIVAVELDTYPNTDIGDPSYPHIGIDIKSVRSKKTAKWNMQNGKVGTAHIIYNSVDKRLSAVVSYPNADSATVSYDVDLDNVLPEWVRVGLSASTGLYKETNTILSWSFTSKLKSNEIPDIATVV
row,Compound,composite z-score
1,C=CCNC(=O)[C@@H]1[C@H]2C(=O)O[C@H](c3ccccc3)[C@H](c3ccccc3)N2[C@H](c2ccc(O)cc2)[C@@]12C(=O)N(C(=O)OCCOC)c1ccc(C#CCNC(N)=O)cc12,1.1
2,COCCOC(=O)N1C(=O)[C@@]2(c3cc(C#CCCO)ccc31)[C@H](C(=O)N1CCCCCCC1)[C@H]1C(=O)O[C@H](c3ccccc3)[C@H](c3ccccc3)N1[C@@H]2c1ccc(OCCO)cc1,1.16
3,COC(=O)[C@@]1(CCC(=O)OC(C)(C)C)N=C(c2ccc(OCCCO)cc2)O[C@H]1c1ccccc1N=[N+]=[N-],0.721
4,CCCCCN1CC=CC23O[C@@H]4/C=C\CCC(C)OC(=O)C4[C@H]2C(=O)N(C(C)CO)[C@@H]3C1=O (stereo partly specified),-0.211
5,Cc1ccc(S[C@]2(C(=O)NC3CC3)CC(=O)N(Cc3ccccc3)[C@@H]2c2ccc(CO)cc2I)cc1,-0.391
6,O=C1NC(=O)C2C1C=CC(C(O)c1cccs1)N2Nc1ccc(Cl)cc1Cl (stereo unspecified),-0.376
7,C=CCC(OC(C)=O)[C@@H]1[C@@H](N(Cc2ccc(-c3ccccc3)cc2)C(=O)c2cccc3ccccc23)c2cc(OCCCO)ccc2N1C(=O)c1ccc(-c2ccccc2)cc1 (stereo partly specified),-0.249
8,CCOC(=O)C[C@H]1[C@H](OC(=O)c2ccc(C(=O)c3ccccc3)cc2)[C@@H](NC(=O)c2ccccc2)c2cc(OCCCO)ccc2N1C(=O)c1ccc2ccccc2n1,1.05
9,COc1cc2c(cc1O)C(C1CC1)N(Cc1sc3ccccc3c1Cl)CC2 (stereo unspecified),0.0387

# Tested on: not listed separately
# Assay: compounds binding Alexa647 anti-His antibody – biochemical, small-molecule microarray, 635 nm fluorescence, artefact control for SMM control protein annotation, primary screen (AID 1128);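 note: score merges feature fluorescence with signal-to-noise for each printed compound spot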
# Settings: higher = more signal
row,Compound,composite z-score
1,COCCOC(=O)N1C(=O)[C@@]2(c3ccccc31)[C@H](c1ccc(O)cc1)N1[C@H](c3ccccc3)[C@H](c3ccccc3)OC(=O)[C@H]1[C@@H]2C(=O)Nc1nc2ccccc2s1,1.97
2,NC(=O)NCC#Cc1ccc2c(c1)[C@]1(C(=O)N2)[C@H](C(=O)Nc2nc3ccccc3s2)[C@H]2C(=O)O[C@H](c3ccccc3)[C@H](c3ccccc3)N2[C@@H]1c1ccccc1OCCO,0.678
3,COCCOC(=O)N1C(=O)[C@@]2(c3ccccc31)[C@H](c1ccccc1OCCO)N1[C@H](c3ccccc3)[C@H](c3ccccc3)OC(=O)[C@H]1[C@@H]2C(=O)N1CCN(c2ncccn2)CC1,1.22
4,COC(=O)[C@@]1(Cc2ccc(F)cc2)[C@H]2c3cc(C(=O)N4CCCC4)n(CCCNc4ncc(C(F)(F)F)cc4Cl)c3C[C@H]2CN1C(=O)c1ccccc1,2.47
5,CC(C)C[C@@H]1NC(=O)[C@@H]2C[C@H](C(=O)NCc3ccc(F)cc3)[C@H](c3cccc(OCCO)c3)N2C1=O,2.05
6,C=CCC(OC(C)=O)[C@@H]1[C@@H](N(Cc2cc3ccccc3o2)C(=O)c2cccc3ccccc23)c2cc(OCCCO)ccc2N1C(=O)c1ccc(-c2ccccc2)cc1 (stereo partly specified),-0.202
7,C#C[C@H](O[Si](C#Cc1ccc(Oc2ccccc2)cc1)(C(C)C)C(C)C)c1ccccc1,-0.179
8,O=C1N[C@@H](Cc2ccccc2)C(=O)N2[C@@H]1C[C@@H](C(=O)O)[C@H]2c1cccc(OCCO)c1,3.3
9,COCCCNC(=O)[C@@]1(C)c2ccccc2C(=O)N(C(C)C)[C@H]1c1ccc(CO)cc1,1.42
10,C=CCN1C(=O)[C@@]2(Cc3ccccc31)N=C(c1ccc(OCCCO)cc1)O[C@H]2c1ccccc1,2.49
11,CN(C)CCCCCCNC(=O)[C@H]1C[C@H]2C(=O)N[C@@H](CCCCN)C(=O)N2[C@H]1c1cccc(OCCO)c1,3.31
12,COc1cc2c(cc1OC)CN(C(=O)[C@H]1[C@@H]3C(=O)O[C@@H](c4ccccc4)[C@@H](c4ccccc4)N3[C@@H](c3ccc(O)cc3)[C@]13C(=O)Nc1ccccc13)CC2,1.65
13,C=CC1(C(=O)OC)CC=C(C(=O)OC)CC1 (stereo unspecified),0.731
14,CCCC=C(CCC)[C@@H](NC(=O)c1cccs1)c1ccc(C(F)(F)F)cc1,0.51
15,C=CCNC(=O)[C@@H]1[C@H]2C(=O)O[C@H](c3ccccc3)[C@H](c3ccccc3)N2[C@H](c2ccccc2OCCO)[C@@]12C(=O)N(C(=O)OCCOC)c1ccccc12,0.439
16,COC(=O)C[C@H]1O[C@]2(C(=O)N(C)c3ccccc32)[C@@H](C)[C@@H]1[Si](C)(C)F,0.0783
17,C=CCOC(=O)[C@@H]1[C@H]2C(=O)O[C@H](c3ccccc3)[C@H](c3ccccc3)N2[C@H](c2ccc(OCCOC(=O)[C@@H]3C[C@@H]4C(=O)NCC(=O)N4[C@@H]3c3ccc(O)cc3)cc2)[C@@]12C(=O)Nc1ccc(I)cc12,1.88
